Assay outcomes from PubChem.
Compounds with a hit are over-represented: about 9.4% of the library has one in this group of screens.
Pf growth 48h = Primary qHTS for delayed death inhibitors of the malarial parasite plastid, 48 hour incubation; P. falciparum luciferase growth in erythrocytes, 48 h; AID 504832, 2011; hit rate 5.9% among 310,000; Potency, µM (titrated, usually from 28.7 µM), hits mostly inhibitors
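First compound was added to culture medium, then infected red cells at 0.1% parasitemia and 2% hematocrit (final). After incubation at 37 C under 5% CO2, luciferase detection reagent was dispensed and light output recorded.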
AMA1 RON2 block = qHTS for Inhibitors of AMA1-RON; Towards Development of Antimalarial Drug Lead: Primary Screen. Potency, µM (series often up to 58.2 µM), usual class: inhibitors. hit rate 0.2% among 360,000. AlphaScreen AMA1-biotinylated RON2 peptide binding. Plasmodium falciparum AMA1 (3D7) - RON2 peptide interaction; also: nearly all actives have a fitted effect of over 45% in size
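AMA1 (3D7) with his tag at 25 nM final met compounds first, then biotinylated RON2 peptide at 25 nM; detection used donor plus acceptor beads, 10 µg/mL apiece, read by AlphaScreen after 30 min at room temperature.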
Pf growth 96h = Primary qHTS for delayed death inhibitors of the malarial parasite plastid, 96 hour incubation; Potency, µM (series often up to 28.7 µM), most hits filed as inhibitors; hit rate 6.9% among 320,000; P. falciparum luciferase reporter growth, 96 h
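Two parasite generations (96 h, 37 C, 5% CO2) of compound exposure in infected erythrocytes (0.05% parasitemia, 2% hematocrit). Luciferase-reporter P. falciparum; decreased luminescence indicates inhibited growth, aimed at apicoplast-acting delayed death.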
SARS PLP yeast = qHTS of Yeast-based Assay for SARS-CoV PLP; S. cerevisiae expressing SARS-CoV PLpro, growth rescue; Potency, µM (series often up to 32.9 µM), most hits filed as activators; hit rate 0.19% among 330,000; calls by dose curve; also: nearly all actives have a fitted effect of over 55% in size
Of the large screens only hits and unclear results are named; the others gave an inactive call. Unless noted, calls follow the shape of the dose curve; as a rule, active = well fitted curve in the direction sought with a large enough effect; inconclusive = small, poorly fitted or top-dose-only effect, or another doubt; inactive = no such curve, though single readings can be large; an effect the other way counts as inactive or inconclusive.

O=S1(=O)[C@H]2C[C@@H]3C=C[C@@]2(CN1Cc1ccc(F)cc1)O3	none
C=CCN(C(=O)c1ccccc1)c1ccc(OC)cc1	Pf growth 48h inconclusive (no result: Pf growth 96h)
Cc1cc(C(=O)NC2CCCCC2C)c2ccccc2n1 (centres undefined)	Pf growth 96h inconclusive
Cc1cc(C)c(NC(=O)NC2CCCCC2)c(C)c1	none
Cc1ccc2cc(CN(CCN3CCCC3)C(=O)Nc3ccccc3)c(=O)[nH]c2c1C	Pf growth 48h 10µM, Pf growth 96h inconclusive
Cc1cc(NC(=O)CN2CCCCC2C)no1 (centres undefined)	none
Cc1cc(C)c(C)c(OCCN2CC(C)OC(C)C2)c1 (centres undefined)	AMA1 RON2 block 28µM
O=C(O)CCC(=O)Nc1cccc(C(=O)Nc2ccc(Br)cc2)c1	Pf growth 96h inconclusive
CCCC(C(=O)NC1CCCC1)N(C(=O)Cn1nnc(-c2ccc(C)o2)n1)c1ccccc1OC (centres undefined)	Pf growth 48h 10µM (no result: Pf growth 96h)
COc1cc(NC(=O)c2ccc(C)cc2C)ccc1NC(=O)c1cccs1	none
COc1ccc(-n2nc(C(=O)NCC(=O)NC3CCCC(C)C3C)c3ccccc3c2=O)cc1 (centres undefined)	Pf growth 48h inconclusive
CC(=O)N(C)c1ccc(N=Nc2c(C)[nH]n(C(N)=S)c2=O)cc1	none
O=S(=O)(c1ccc(Cl)cc1)N1CCN(c2nc(C(F)(F)F)nc3ccccc23)CC1	none (no result: Pf growth 48h, Pf growth 96h, SARS PLP yeast)
CCc1cc2c(=O)n(Cc3ccco3)c(SCC(=O)NCC3CCCO3)nc2s1 (centres undefined)	Pf growth 48h inconclusive
COC(=O)[C@@]12CCCN1[C@H](c1ccc(-c3ccc(Cl)c(Cl)c3)c(OC)c1)[C@H]1C(=O)N(C)C(=O)[C@H]12	none (no result: Pf growth 48h, Pf growth 96h)
Cc1ccc(S(=O)(=O)N2CCN(S(=O)(=O)c3ccccc3)C2)cc1	none (no result: Pf growth 48h)
CCCS(=O)(=O)c1c(S(=O)(=O)CCC)c2c(N)cccn2c1C(=O)c1ccc(F)cc1	Pf growth 48h 10µM
CC(=O)c1cccc(Nc2cc(C)nc3ccc(C)cc23)c1	Pf growth 48h 4.1µM, Pf growth 96h inconclusive
CCOC(=O)C1=C(C)NC(=O)NC1c1ccc(N(CC)CC)cc1 (centres undefined)	Pf growth 96h inconclusive (no result: Pf growth 48h)
CC(=O)[O][Hg][c]1ccccc1	Pf growth 48h 1.5µM, Pf growth 96h 3µM (no result: AMA1 RON2 block, SARS PLP yeast)
CCc1ncc(CN2CCCC(C(=O)Nc3cccc(-c4ccc(F)cc4)c3)C2)cn1 (centres undefined)	Pf growth 48h inconclusive, Pf growth 96h inconclusive
O=C(CSc1nnc(-c2cccnc2)n1Cc1ccccc1)N1CCOCC1	Pf growth 96h 1.9µM, SARS PLP yeast inconclusive
Cc1ccc([N+](=O)[O-])cc1N(CC(=O)NCC1CCCO1)S(C)(=O)=O (centres undefined)	none
Cc1ccc(NC(=O)Cc2nc(CN(C)CC(=O)Nc3ccc(C)cc3)cs2)cc1	Pf growth 48h 13µM, Pf growth 96h inconclusive
COc1ccc(C(=O)N(CCc2ccccc2)Cc2ccccc2)cc1S(=O)(=O)N1CCOCC1	Pf growth 48h inconclusive, Pf growth 96h 8.28µM
S=C(NC1CCCCC1)N(CCc1nc2ccccc2[nH]1)C1CCCC1	Pf growth 48h inconclusive, Pf growth 96h 13.1µM
CCN1CCN(Cc2nc3c(c(=O)n(C)c(=O)n3C)n2CCc2ccccc2)CC1	Pf growth 96h 12µM
CCCC(c1nnnn1Cc1ccco1)N1CCN(c2ccccc2)CC1 (centres undefined)	Pf growth 48h inconclusive
CC1CN(S(=O)(=O)c2cccc(C(=O)N(C)C3CCCCC3)c2)CC(C)O1 (centres undefined)	none (no result: Pf growth 48h, Pf growth 96h, SARS PLP yeast)
O=C(CCCN1CC=C(n2c(=O)[nH]c3ccccc32)CC1)c1ccc(F)cc1	Pf growth 48h 8.3µM, Pf growth 96h 3.3µM
COc1cc(C(=O)OCC(=O)NCCCc2ccccc2)ccc1OCC(C)C	Pf growth 48h inconclusive, Pf growth 96h 5.9µM
Cc1noc(C)c1CSCC(=O)Nc1cc(C(F)(F)F)ccc1N1CCOCC1	Pf growth 48h inconclusive, Pf growth 96h inconclusive
Cc1ccc2c(Cl)cc(Cl)c(OCC(=O)NCc3ccco3)c2n1	Pf growth 96h inconclusive (no result: Pf growth 48h, AMA1 RON2 block)
O=C(NC1CCCN(Cc2ccc(Cl)cc2)C1)c1c(F)cccc1F (centres undefined)	Pf growth 96h inconclusive
CC(C)OC(=O)CSc1nnc(-c2ccccn2)n1N	none
O=C(CSc1nc2ccccc2c(=O)n1C1CC1)NCc1ccccc1	Pf growth 96h 15µM
COc1ccc(N2CCN(C(=O)c3cc4c(C)nc5ccccc5c4o3)CC2)cc1	Pf growth 96h 0.83µM
CSc1nc2[nH]c3c(c2c2ncnn12)CCCC3	Pf growth 48h inconclusive, Pf growth 96h inconclusive
CN(C)S(=O)(=O)c1cccc(C(=O)Nc2cc(Cl)cc(Cl)c2)c1	none (no result: Pf growth 96h)
OC(CNC1Cc2ccccc2C1)c1ccccc1 (centres undefined)	Pf growth 48h 12µM, Pf growth 96h 13µM
